# According to PubChem BioAssay (Tox21):
# Some structures have more than one record in an assay (separate samples or runs), and their calls can disagree. Active and inactive are the calls of the source. Calls come from the whole dose curve.
# Biological target: Androgen receptor (Homo sapiens) (UniProt P10275)
# Test: qHTS assay to identify small molecule agonists of the androgen receptor (AR) signaling pathway in the presence of an antagonist (AID 1259381); note: nearly all actives have a fitted effect of over 15% in size
# Settings: MDA-kb2 MMTV-luciferase, AR agonist + nilutamide, 16 h; series mostly up to 92.4 µM; activation: at the top concentration
# Text: National Center for Advancing Translational Sciences [NCATS] NIH Chemical Genomics Center [NCGC] U.S. Environmental Protection Agency [EPA] National Institutes of Environmental Health Sciences [NIEHS] National Toxicology Program [NTP] Assay overview: Androgen receptor (AR) is an important member of nuclear receptor family. Its signaling plays a critical role in AR-dependent prostate cancer and other androgen related diseases. Considerable attention has been given in the past decades to develop methods to study and screen for the environmental chemicals that have the potential to interfere with metabolic homeostasis, reproduction, developmental and behavioral functions. Therefore AR binding assay for screening against androgen agonists and antagonists can be used to identify potential endocrine disruptors. MDA-kb2 cells (from ATCC, deposited by Wilson et al.) are human breast carcinoma cells that were stably transfected with a luciferase reporter gene under control of the MMTV promoter that contains response elements for both androgen receptor (AR) and glucocorticoid receptor (GR). This particular screening for measuring luciferase reporter gene activity using MDA-kb2 cells against Tox21 10K library compounds is a confirmation study on agonist mode screening in the presence of AR-antagonist compound (Nilutamide) at 3.0uM final concentration.
# Assay Protocol Summary: MDA-kb2 cells (cells cultured without CO2) were dispensed at 3,000 cells/well in 4uL of culture medium into white wall/solid-bottom 1536-well plates (Corning Life Sciences, Corning, NY) using a Multidrop Combi (Thermo Fisher Scientific Inc., Waltham, MA) dispenser. The assay plates were incubated at 37C and 0% CO2 for 5hr. One uL of 3.0uM (final concentration) Nilutamide or assay buffer was added using two separate tips of Flying Reagent Dispenser (FRD, Aurora Discovery, San Diego, CA). Then 23nL of compounds dissolved in DMSO at 15 concentrations and positive controls were transferred to the assay plates using a Pintool station (Wako, San Diego, CA). The assay plates were incubated at 37C and 0% CO2 for 16hr. For luciferase read, 4uL/well ONE-Glo reagent (Promega Corporation, Madison, WI) was added to each well of the assay plates using FRD. After 30min incubation at room temperature, the luminescence signal was measured using a ViewLux plate reader (PerkinElmer, Shelton, CT).
# % is set by controls: 0 for no effect and ±100 for the full control effect; potency is the fitted concentration of half-maximal effect.
# Sequence of Androgen receptor (Homo sapiens) (P10275 whole entry, looked up): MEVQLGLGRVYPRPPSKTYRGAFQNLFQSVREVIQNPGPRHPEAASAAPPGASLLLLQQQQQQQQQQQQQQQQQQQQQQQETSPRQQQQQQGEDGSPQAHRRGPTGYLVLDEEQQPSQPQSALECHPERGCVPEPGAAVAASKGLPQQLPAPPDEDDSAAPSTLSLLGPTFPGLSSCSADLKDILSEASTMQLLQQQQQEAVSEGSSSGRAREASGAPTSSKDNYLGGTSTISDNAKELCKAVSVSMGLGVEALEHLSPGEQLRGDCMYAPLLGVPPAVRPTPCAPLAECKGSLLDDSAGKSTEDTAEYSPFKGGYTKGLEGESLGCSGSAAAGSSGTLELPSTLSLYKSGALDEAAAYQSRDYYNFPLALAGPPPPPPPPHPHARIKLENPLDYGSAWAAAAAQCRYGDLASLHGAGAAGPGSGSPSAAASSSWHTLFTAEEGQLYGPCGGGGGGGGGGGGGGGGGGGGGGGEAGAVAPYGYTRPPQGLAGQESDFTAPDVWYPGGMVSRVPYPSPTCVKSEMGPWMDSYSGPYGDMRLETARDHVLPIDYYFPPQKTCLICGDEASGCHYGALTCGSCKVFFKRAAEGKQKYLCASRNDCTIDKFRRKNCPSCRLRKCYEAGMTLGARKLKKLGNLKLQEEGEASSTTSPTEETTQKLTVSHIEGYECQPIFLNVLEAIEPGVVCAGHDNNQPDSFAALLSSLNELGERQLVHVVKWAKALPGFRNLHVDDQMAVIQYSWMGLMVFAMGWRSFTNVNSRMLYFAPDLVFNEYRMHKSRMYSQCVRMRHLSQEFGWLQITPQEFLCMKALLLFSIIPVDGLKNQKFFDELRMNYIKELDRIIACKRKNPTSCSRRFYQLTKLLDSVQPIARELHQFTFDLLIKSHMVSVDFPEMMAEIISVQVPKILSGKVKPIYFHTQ
SMILES,activation,Potency
Clc1cccnc1,-1.18% (inactive),–
N#CSCSc1nc2ccccc2s1,3.07% (inactive),–
O=C[C@H](O)[C@H](O)[C@H](O)CO,0.327% (inactive),–
CC(=O)O[C@@H]1C[C@@H]2CC[C@@]1(C)C2(C)C,8.95% (inactive),–
CCOC(OCC)C(=O)c1ccccc1,0.0882% (inactive),–
OCCCc1cccnc1,5.09% (inactive),–
CC1CNCC(C)O1 (stereo not given),9.82% (inactive),–
CCC(C)c1cc([N+](=O)[O-])cc([N+](=O)[O-])c1OC(=O)OC(C)C (stereo not given),-9.43% (inactive),–
CC1=CP(=O)(c2ccccc2)CC1 (stereo not given),-0.784% (inactive),–
COc1cccc(OC)c1O,-0.765% (inactive),–
O=c1cccc[nH]1,11.4% (inactive),–
CC1CCCCC1,-0.255% (inactive),–
Oc1cc2ccccc2cc1O,-1.91% (inactive),–
c1ccc2c(c1)CCC2,14.5% (inactive),–
CC(=O)OC1CCCCC1,2.06% (inactive),–
C[Si](C)(C)Cl,0.172% (inactive),–
c1cc[nH]c1,-0.869% (inactive),–
CC1(C)COCN1,11.4% (inactive),–
Clc1ccc(C(Cn2ccnc2)OCc2c(Cl)cccc2Cl)c(Cl)c1 (stereo not given),-4.61% [at 42.5 µM] (inactive),–
Cc1c(C(=O)O)cccc1[N+](=O)[O-],-1.37% (inactive),–

SMILES,activation,Potency
O=S(=O)(O)c1cc(S(=O)(=O)O)c2ccc3c(S(=O)(=O)O)cc(S(=O)(=O)O)c4ccc1c2c43,3.07% [at 19 µM] (inactive),–
Nc1ccc2cc3ccc(N)cc3nc2c1,–,inactive
COc1ccccc1C=O,0.158% (inactive),–
Cn1cccc1,0.0442% (inactive),–
NC(=O)c1ccccc1N,-0.105% (inactive),–
COC(=O)C1=C(C)NC(C)=C(C(=O)OCCCN2CCC(c3ccccc3)(c3ccccc3)CC2)C1c1cccc([N+](=O)[O-])c1 (stereo not given),-10.3% [at 42.5 µM] (inactive),–
C=C/C=C/C=C/CCCCC,5.43% [at 19 µM] (inactive),–
CCC1CCCCC1,0.0625% (inactive),–
CCCC(O)C(O)CO (stereo not given),-1.54% (inactive),–
Cc1ccc(-n2[nH]c(C)c(N=Nc3cccc(-c4cccc(C(=O)O)c4)c3O)c2=O)cc1C,-2.97% [at 42.5 µM] (inactive),–
C=C(C)CCCC,9.43% (inactive),–
O=C1c2c(O)ccc(O)c2C(=O)c2c(NCCNCCO)ccc(NCCNCCO)c21,-8.65% [at 42.5 µM] (inactive),–
CCCSS/C(CCO)=C(\C)N(C=O)Cc1cnc(C)nc1N,-1.05% [at 42.5 µM] (inactive),–
CCc1ccc(C)nc1,0.404% (inactive),–
CCCC(=O)OCC(COC(=O)CCC)OC(=O)CCC,-2.08% (inactive),–
CCC(C)c1ccccc1 (stereo not given),6.56% (inactive),–
CCCCCCS,-1.84% (inactive),–
OCCCS,-1.6% (inactive),–
CC1=C(/C=C/C(C)=C/C=C/C(C)=C/C(=O)Nc2ccc(O)cc2)C(C)(C)CCC1,–,8.85 µM (active) and inactive
O=CC1CC1,4.07% (inactive),–
